Experimental data as given in PubChem BioAssay (NCI).
This is part of a sample that, as a whole, favours compounds with a hit. Of some 83,000 tested, about 20% had one in any assay.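 Testing used 96-well plates and a 48-hour single-concentration exposure. Example: -40 means 40% of the starting cells died.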 Calls of active or inactive are those of the source. Rule for the calls: active = growth percent below 10; inactive = the rest.

These compounds were tested on NCI/ADR-RES ovarian (assay: NCI-60 one-dose screen, 48 h (100 = growth as untreated, 0 = no growth, -100 = all killed)). Settings: 10 µM unless noted.

Row | Structure (SMILES) | growth
1 | CCOC(=O)C1=C(C)NC(C)=C(C(=O)OCC)C1(C)C | 122% (inactive)
2 | Cc1[nH]c2ccc(F)cc2c1CCNC(=O)C1CCN(C(=O)c2ccccc2)C1 (stereo unspecified) | 97.6% [25 µM] (inactive)
3 | COc1ccc(C(=O)N2NC(=O)/C(=C/c3ccc(Br)cc3)N=C2c2ccccc2)cc1 | 83.4% (inactive)
4 | Cc1ccc(-c2cc3nc(-c4ccccc4)nc(C(Cl)Cl)n3n2)cc1 | -30.7% (active)
5 | O=C(Nc1cccc(-n2cc(-c3ccncc3)c(-c3ccc(Cl)c(O)c3)n2)c1)Nc1cccc(C(F)(F)F)c1 | 24.9% (inactive)
6 | COC(OC)c1ccccc1 | 99.4% (inactive)
7 | COc1ccc(NC(=O)c2c(Nc3ccc(OC)cc3OC)n[nH]c2N)c(OC)c1 | 101% (inactive)
8 | CC(C)(C)n1cc(-c2ccnc(NCCCNS(=O)(=O)c3ccc(F)cc3)c2)c(-c2cccc(O)c2)n1 | 53% (inactive)
9 | O=C(C1=Cc2cc3ccccc3n2Cc2cnnn21)c1ccccc1 | 27% (inactive)
10 | N=C(N)c1ccc(-c2ccc(-c3cncc4ccccc34)s2)cc1F | 1.93% (active)
11 | c1cc(C2=N[C@@H]3c4ccccc4C[C@@H]3O2)nc(C2=N[C@@H]3c4ccccc4C[C@@H]3O2)c1 | 98.7% (inactive)
12 | CN(C)c1oc(C2OC2c2ccccc2)nc1C#N (stereo unspecified) | 100% (inactive)
13 | COc1cccc(-c2cc3c(O)cc(C#N)cc3[nH]2)c1 | 89.2% (inactive)
14 | c1ccc(-c2nc(N3CCNCC3)c3nc(-c4ccccc4)oc3n2)cc1 | -69.2% (active)
15 | CN(C[C@H]1Cc2c(cccc2N2CCN(Cc3ccccn3)CC2)CN1)[C@H]1CCCc2cccnc21 | 28.1% (inactive)
16 | COc1ccc(-n2c(=O)sc3c(Cl)nc(C)nc32)c(OC)c1 | 101% (inactive)
17 | O=C(Nc1ccc(Cl)c(Cl)c1)NS(=O)(=O)c1cnccc1Oc1ccc(F)cc1 | 53.3% (inactive)
18 | S=C(S)NCCc1c[nH]c2ccccc12 | 101% (inactive)
19 | COc1ccc(Nc2[nH]n3c(=O)cc(-c4ccccc4)nc3c2C(=O)Nc2ccc(C)cc2)c(OC)c1 | 108% (inactive)
20 | COc1ccc(-n2c(=S)sc3c(Cl)nc(C)nc32)c(OC)c1 | 78.5% (inactive)

Row | Structure (SMILES) | growth
21 | COc1ccc(-c2ccc(C)n2-c2ccc(-c3nc4ccccc4s3)cc2)cc1 | 89.9% (inactive)
22 | COc1cc(/C(C#N)=C/c2ccc3c(c2OC)OCO3)cc2c1OCO2 | -7.38% (active)
23 | Cc1ccc2ccccc2c1C[n+]1ccccc1 | 104% (inactive)
24 | COc1ccc(-c2ccc(-c3ccc(-c4ccc(C(=N)N)cc4)s3)s2)cc1OC | 84% (inactive)
25 | O=C(CSc1nc2ccccc2[nH]1)Nc1ccc(-c2nc3ccccc3s2)c(Cl)c1 | 9.5% (active)
26 | O=c1ccn(-c2ncnc3nc[nH]c23)cc1 | 97.6% (inactive)
27 | CN(C[C@H]1Cc2c(cccc2N2CCN(c3ncccn3)CC2)CN1)[C@H]1CCCc2cccnc21 | 9.46% (active)
28 | COc1ccc(Nc2nn3c(-c4ccccc4)cc(-c4ccccc4)nc3c2C(N)=O)c(OC)c1 | 30.4% (inactive)
29 | COc1cc(-c2nn(-c3cccc(NC(=O)Nc4cccc(C(F)(F)F)c4)c3)cc2-c2ccncc2)ccc1Cl | -11.9% (active)
30 | COc1ccc(C2C=C(c3ccc(Cl)cc3)N=C3SC=C(C)N32)c(Br)c1 (stereo unspecified) | 33.2% (inactive)
31 | O=C1C2(c3ccccc3)C(c3ccccc3)=C(c3ccccc3)C1(c1ccccc1)C1CC=CC12 (stereo unspecified) | 90.3% (inactive)
32 | CC(=O)Oc1csc(N(C(C)=O)c2cccc(C(F)(F)F)c2)n1 | 104% (inactive)
33 | COc1ccc(C2C=C(c3ccc(OC)c(OC)c3)N=C3SC=C(C)N32)c(Br)c1 (stereo unspecified) | 113% (inactive)
34 | CCC(=O)OC1=CN2C(=NC(c3ccc(N)cc3)=CC2c2cc(OC)c(OC)c(OC)c2)S1 (stereo unspecified) | 66.9% (inactive)
35 | C=C1CCC2C(C)(CO)C(O)CCC2(C)C1C/C=C1/C(=O)OCC1Oc1ccccc1C (stereo unspecified) | 81.1% (inactive)
36 | CCCCCCCC/C=C/CCCCCCCC1=NC(C)(C)CN1C(C)(C)CO | 56% (inactive)
37 | CN(C)c1cccc2c(S(=O)(=O)/N=C(\N)Nc3nc4ccccc4s3)cccc12 | 48% (inactive)
38 | N/C(=N\S(=O)(=O)c1ccccc1)Nc1nc2ccccc2s1 | 91.8% (inactive)
39 | COc1ccc(Nc2[nH]n3c(=O)cc(C)nc3c2C(N)=O)c(OC)c1 | 103% (inactive)

Each compound was assayed on T-47D breast in the same assay as above. Settings: 10 µM unless noted.

Row | Structure (SMILES) | growth
40 | CCOC(=O)C1=C(C)NC(C)=C(C(=O)OCC)C1(C)C | 95% (inactive)
41 | Cc1[nH]c2ccc(F)cc2c1CCNC(=O)C1CCN(C(=O)c2ccccc2)C1 (stereo unspecified) | 69.5% [25 µM] (inactive)
42 | COc1ccc(C(=O)N2NC(=O)/C(=C/c3ccc(Br)cc3)N=C2c2ccccc2)cc1 | 85.6% (inactive)
43 | Cc1ccc(-c2cc3nc(-c4ccccc4)nc(C(Cl)Cl)n3n2)cc1 | -47.1% (active)
44 | O=C(Nc1cccc(-n2cc(-c3ccncc3)c(-c3ccc(Cl)c(O)c3)n2)c1)Nc1cccc(C(F)(F)F)c1 | 18.5% (inactive)
45 | COC(OC)c1ccccc1 | 99.4% (inactive)
46 | COc1ccc(NC(=O)c2c(Nc3ccc(OC)cc3OC)n[nH]c2N)c(OC)c1 | 83% (inactive)
47 | O=C(C1=Cc2cc3ccccc3n2Cc2cnnn21)c1ccccc1 | 28.8% (inactive)
48 | N=C(N)c1ccc(-c2ccc(-c3cncc4ccccc34)s2)cc1F | -63.3% (active)
49 | CN(C)c1oc(C2OC2c2ccccc2)nc1C#N (stereo unspecified) | 89.5% (inactive)
50 | COc1cccc(-c2cc3c(O)cc(C#N)cc3[nH]2)c1 | 101% (inactive)
51 | c1ccc(-c2nc(N3CCNCC3)c3nc(-c4ccccc4)oc3n2)cc1 | -56.6% (active)
52 | CN(C[C@H]1Cc2c(cccc2N2CCN(Cc3ccccn3)CC2)CN1)[C@H]1CCCc2cccnc21 | 44.6% (inactive)
53 | COc1ccc(-n2c(=O)sc3c(Cl)nc(C)nc32)c(OC)c1 | 84.7% (inactive)
54 | O=C(Nc1ccc(Cl)c(Cl)c1)NS(=O)(=O)c1cnccc1Oc1ccc(F)cc1 | -0.777% (active)
55 | S=C(S)NCCc1c[nH]c2ccccc12 | 88% (inactive)
56 | COc1ccc(Nc2[nH]n3c(=O)cc(-c4ccccc4)nc3c2C(=O)Nc2ccc(C)cc2)c(OC)c1 | 83.8% (inactive)
57 | COc1ccc(-n2c(=S)sc3c(Cl)nc(C)nc32)c(OC)c1 | 51.3% (inactive)
58 | COc1ccc(-c2ccc(C)n2-c2ccc(-c3nc4ccccc4s3)cc2)cc1 | 73.3% (inactive)

Row | Structure (SMILES) | growth
59 | COc1cc(/C(C#N)=C/c2ccc3c(c2OC)OCO3)cc2c1OCO2 | 52.7% (inactive)
60 | Cc1ccc2ccccc2c1C[n+]1ccccc1 | 109% (inactive)
61 | COc1ccc(-c2ccc(-c3ccc(-c4ccc(C(=N)N)cc4)s3)s2)cc1OC | 28.5% (inactive)
62 | O=C(CSc1nc2ccccc2[nH]1)Nc1ccc(-c2nc3ccccc3s2)c(Cl)c1 | -12.7% (active)
63 | O=c1ccn(-c2ncnc3nc[nH]c23)cc1 | 84% (inactive)
64 | CN(C[C@H]1Cc2c(cccc2N2CCN(c3ncccn3)CC2)CN1)[C@H]1CCCc2cccnc21 | 26.1% (inactive)
65 | COc1ccc(Nc2nn3c(-c4ccccc4)cc(-c4ccccc4)nc3c2C(N)=O)c(OC)c1 | 34.9% (inactive)
66 | COc1cc(-c2nn(-c3cccc(NC(=O)Nc4cccc(C(F)(F)F)c4)c3)cc2-c2ccncc2)ccc1Cl | -4.03% (active)
67 | COc1ccc(C2C=C(c3ccc(Cl)cc3)N=C3SC=C(C)N32)c(Br)c1 (stereo unspecified) | 39.3% (inactive)
68 | O=C1C2(c3ccccc3)C(c3ccccc3)=C(c3ccccc3)C1(c1ccccc1)C1CC=CC12 (stereo unspecified) | 68.3% (inactive)
69 | CC(=O)Oc1csc(N(C(C)=O)c2cccc(C(F)(F)F)c2)n1 | 87.7% (inactive)
70 | COc1ccc(C2C=C(c3ccc(OC)c(OC)c3)N=C3SC=C(C)N32)c(Br)c1 (stereo unspecified) | 98.3% (inactive)
71 | CCC(=O)OC1=CN2C(=NC(c3ccc(N)cc3)=CC2c2cc(OC)c(OC)c(OC)c2)S1 (stereo unspecified) | 58.2% (inactive)
72 | C=C1CCC2C(C)(CO)C(O)CCC2(C)C1C/C=C1/C(=O)OCC1Oc1ccccc1C (stereo unspecified) | 84.9% (inactive)
73 | CCCCCCCC/C=C/CCCCCCCC1=NC(C)(C)CN1C(C)(C)CO | -10.2% (active)
74 | CN(C)c1cccc2c(S(=O)(=O)/N=C(\N)Nc3nc4ccccc4s3)cccc12 | 39.6% (inactive)
75 | N/C(=N\S(=O)(=O)c1ccccc1)Nc1nc2ccccc2s1 | 75.9% (inactive)
76 | COc1ccc(Nc2[nH]n3c(=O)cc(C)nc3c2C(N)=O)c(OC)c1 | 79.8% (inactive)
